# Screens from PubChem.
# PrPC TRFRET: reduces human prion protein on the cell surface; cell surface PrPC, TR-FRET read-out; inhibition, % at 13.8 µM; 370,000 compounds, 0.43% hits; in the data active = inhibition above about 24%; also: 0% = median of the test wells and 100% = reference compound wells
# 3CLpro inhibitor: SARS-CoV 3CLpro protease inhibition | inhibition, % at 6 µM | 290,000 compounds, 0.14% hits | recombinant SARS-CoV 3CLpro, quenched FRET peptide cleavage | P0C6X7; in the data active = inhibition above about 12%
# SSB-PriA inh: inhibitors of Klebsiella pneumoniae PriA binding to SSB C-terminal tail | AlphaScreen SSBct-PriA binding, biotinylated peptide | inhibition, % at 33 µM | 430,000 compounds, 0.6% hits | AID 1272365; in the data active = inhibition mostly above about 37%, no sharp cut-off; inactive = mostly below about 20%;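 also: plate controls were negative control peptide for no effect and reference peptide for full effect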
# BH1578 lux ind: quorum light induction in luxS cqsA deficient V. cholerae; 350,000 compounds, 0.16% hits; V. cholerae BH1578 lux reporter, luminescence, 6 h; activation, % at 18.7 µM; AID 588436; in the data active = activation mostly above about 9.7%, no sharp cut-off; inconclusive = no clear call, values can overlap the other calls; inactive = mostly below about 3.7%
# PrP UTR inh: inhibition of PrP 5' UTR reporter expression | 340,000 compounds, 0.35% hits | cell-based PrP 5' UTR mRNA reporter, plate reader | inhibition, % (concentration not given with the values) | AID 488862; in the data active = inhibition above about 52%; also: 0 = median of the neutral control wells
# PfHsp40 yeast: restores yeast growth despite PfHsp40 toxicity; growth rescue, % at 12.5 µM; S. cerevisiae expressing PfHsp40, growth rescue, ATP luminescence; 340,000 compounds, 0.68% hits; in the data active = growth rescue above about 28%, passing the limit was not always enough; inconclusive = no clear call, values can overlap the other calls;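 also: yeast W303a lacking pdr1 and pdr3 grown in galactose medium; growth measured after three days at 30 °C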
# PrP 5UTR single: prion 5' UTR mRNA inhibition, cherry-pick retest. shares compounds with PrP UTR inh. 1,100 compounds, 48% hits. inhibition, % at 2.5 µM. AID 504592. cell-based prion protein 5' UTR reporter, plate reader; in the data active = inhibition above about 54%; inconclusive = no clear call, values can overlap the other calls
# * hit, by the source's call; i = inactive; ? = inconclusive; nt = no result given. Only some compounds are listed: those with a hit (about 1.6% of all), similar ones and a draw of the others.
SMILES,PrPC TRFRET,3CLpro inhibitor,SSB-PriA inh,BH1578 lux ind,PrP UTR inh,PfHsp40 yeast,PrP 5UTR single
O=C(O)CN1C(=O)/C(=C/c2ccc(N3CCCCC3)o2)SC1=S,3.5,-0.4,-7.0,-0.5,-10.9,1.2,nt
Cc1ccc(C(=O)N/N=C/c2ccc([N+](=O)[O-])s2)cc1,-27.4,1.1,nt,i,74.6*,0.2,77.1*
CSC1SCC2C(=O)N(C)C(C(C)C)C(=O)OCC(NC(=O)c3cnc4ccccc4n3)C(=O)NC(C)C(=O)N(C)C1C(=O)N(C)C(C(C)C)C(=O)OCC(NC(=O)c1cnc3ccccc3n1)C(=O)NC(C)C(=O)N2C (stereo unspecified),26.4*,nt,-1.0,i,92.0*,3.9,92.7*
O=C(CN1CC(c2nc(-c3ccco3)no2)C1)NCc1ccccc1Cl,nt,nt,-17.0,nt,nt,nt,nt
O=C(c1ccccc1C(F)(F)F)N1CCC(COCc2ccccc2)CC1,nt,nt,-7.0,nt,nt,nt,nt
CCOc1ccc(NC(=O)Nc2cccc(C(=O)O)c2)cc1,8.5,3.3,-13.1,-0.1,88.0*,-2.5,91.0*
O=C(OCC(F)(F)F)c1cccc(COc2ccc3ccccc3c2)c1,-4.0,-2.6,-92.3,i,62.9*,1.8,66.0*
O=C(NC(=S)NC1CCS(=O)(=O)C1)c1ccc([N+](=O)[O-])cc1 (stereo unspecified),nt,nt,9.0,nt,nt,nt,nt
CCOC(=O)c1[nH]c2c(c1C)C(=O)CC(c1ccco1)C2 (stereo unspecified),1.0,4.7,1.6,-0.2,60.5*,-1.5,93.0*
O=C(Nc1ccccc1Oc1ccccc1)c1cnccn1,-14.9,-4.0,-5.2,-0.6,-7.0,1.0,nt
CCOC(=O)c1c(C)[nH]c(C(=O)OCCOc2ccccc2C)c1C,-6.2,-4.5,-6.1,-0.3,81.5*,0.2,-59.9
Cc1c(-c2ccccc2)n[nH]c1C(=O)O,nt,nt,1.0,nt,nt,nt,nt
CCCCn1nnnc1NCc1cccnc1,-2.6,5.9,-3.3,i,-4.8,-0.6,nt
Cc1ccc(-c2ccc(N3CCN(C(=O)C(C)C)CC3)nn2)c(C)c1,nt,nt,2.0,nt,nt,nt,nt
O=C(NNc1nc2cc3c(cc2s1)OCO3)c1ccccc1,5.8,-1.2,7.0,-0.3,-31.2,0.1,nt
N#Cc1ccc(NC(=O)CN2C(=O)COc3ccccc32)cc1,nt,nt,48.5,nt,nt,nt,nt
Cn1c2ccccc2c(=O)c2cc(C#CC3(O)CCCCC3)ccc21,-3.3,-6.3,-3.3,i,65.3*,3.7,34.5
Cc1nnc(NC(=O)CCc2c(C)nn(-c3nc(C)c(C)c(=O)[nH]3)c2C)s1,nt,nt,4.0,nt,nt,nt,nt
CCCCCCCCCCCOc1ccc(C(=O)Oc2ccc(OCCCCCCCC)cc2)cc1,nt,nt,1.0,nt,nt,nt,nt
COc1c2ccc(C(=O)N3CCn4c3nc3ccccc34)cc2nn1C,nt,nt,12.0,nt,nt,nt,nt
COCCOC(=O)c1[nH]c2c(c1C)C(=O)CC(c1ccco1)C2 (stereo unspecified),4.0,-3.0,-6.9,i,-5.3,0.9,nt
COc1ccc(S(=O)(=O)N2CCCC(C(=O)NCc3ccc(F)cc3)C2)cc1 (stereo unspecified),12.6,-1.6,2.3,-0.8,-30.6,0.2,nt
O=C(Nc1cccc(-c2ccc(N3CCCCC3)nn2)c1)C(F)(F)F,5.7,3.5,7.6,-0.6,75.0*,-0.1,67.6*
S=C(Nc1ccc(Cl)cc1)N1CCn2cccc2C1c1cccs1 (stereo unspecified),nt,nt,5.0,nt,nt,nt,nt
Cc1ccc(CNC(=O)c2ccc(S(=O)(=O)N3CCCCC3)cc2)cc1,17.0,nt,-12.3,1.1,-14.6,-0.7,nt
SMILES,PrPC TRFRET,3CLpro inhibitor,SSB-PriA inh,BH1578 lux ind,PrP UTR inh,PfHsp40 yeast,PrP 5UTR single
CCCNC(=O)c1n[nH]c2c1CC(C(C)(C)CC)CC2 (stereo unspecified),3.6,nt,-7.2,-0.3,-9.3,8.7,nt
C[C@H](CO)N1C[C@H](C)[C@@H](CN(C)S(C)(=O)=O)Oc2ccc(NS(=O)(=O)c3cn(C)cn3)cc2C1=O,-4.7,nt,-3.5,-1.0,89.8*,-3.4,1.3
Cc1ccc2c(c1)C(=O)c1c(C(=O)O)cccc1-2,-11.2,4.6,-14.4,-0.4,78.0*,2.8,-4.5
N#Cc1c(NC(=O)CSc2ncn[nH]2)sc2c1CCCCC2,7.5,0.4,-13.0,-1.8,73.7*,-1.5,76.9*
CC1(C)C2CCC1(CS(=O)(=O)NCCc1ccsc1)C(=O)C2 (stereo unspecified),nt,nt,-2.0,nt,nt,nt,nt
O=C(NCCCO)c1cc2ccccc2[nH]1,-7.7,1.9,2.3,i,-31.3,0.8,nt
Oc1ccc(/C=C/c2ccc3ccccc3n2)cc1,3.7,-1.9,-20.6,-0.2,57.3*,-4.0,?
CN(C)CCCNC(=O)CC(c1ccccc1)c1ccccc1O (stereo unspecified),-5.5,-1.4,-11.6,-5.6,70.9*,0.3,-18.3
CC(C(=O)NC1C(=O)N2C(C(=O)O)=C(CSc3nnnn3C)CSC12)n1cc(Br)cn1 (stereo unspecified),0.8,-0.8,-8.2,3.8,-12.5,-0.2,nt
NC(=O)c1ccc(-c2noc(-c3cccc(Cl)c3)n2)cc1,0.6,nt,0.7,-0.3,-47.6,2.3,nt
Cc1ccc(C(=O)N2C3C=CC(C3)C2(C(F)(F)F)C(F)(F)F)cc1 (stereo unspecified),1.4,4.1,-16.7,nt,85.9*,5.7,-12.4
COc1ccc2c(c1)sc1nc(-c3ccccc3)cn12,16.7,-1.9,-7.0,-0.4,88.6*,-0.7,88.8*
Cc1ccsc1[C@@H](O)CNS(=O)(=O)c1cn(C)cn1,nt,nt,-4.0,nt,nt,nt,nt
CCCCCC(=O)NC(=S)Nc1ccc(Br)cc1C,5.7,1.2,4.9,-0.4,57.2*,0.1,1.0
COC(=O)c1ccc(Oc2cc(C)nc(-n3nc(C)cc3C)n2)cc1,11.8,0.8,-5.2,i,59.0*,-0.5,89.0*
C(=NN1CCCCCC1)c1ccc2ccccc2n1,0.7,nt,5.8,i,93.9*,-0.8,91.1*
CC(C)N1CCC(CNC(=O)C(=O)Nc2cccc(F)c2)CC1,nt,nt,-7.0,nt,nt,nt,nt
Cc1nc(COC(=O)c2ccc(S(=O)(=O)N3CCCC3)cc2)cs1,-0.6,5.0,-14.5,1.3,89.4*,-0.6,-12.4
COc1ccc(C2(O)CN(c3ccccc3)C3=[N+]2CCCC3)c(F)c1 (stereo unspecified),nt,nt,-10.0,nt,nt,nt,nt
O=C(NC[C@@H](c1ccco1)N1CCc2ccccc2C1)c1cc(C2CC2)on1,nt,nt,-1.0,nt,nt,nt,nt
CCN(CC)c1ccc(/C=C(/C#N)C(=O)NC(C)C)o1,-22.3,-4.0,6.3,i,82.0*,0.0,-24.1
Cc1ccc(-c2nnc(SCC(=O)Nc3ccccc3F)o2)cc1,-2.1,2.6,-8.6,i,88.9*,-0.5,88.2*
Cc1ccc([N+](=O)[O-])c(OCCN2C(=O)NC(C)(C)C2=O)c1,-7.8,-1.0,-13.3,i,52.9*,0.2,-18.1
Cc1cnc(C(=O)OC(C)C(=O)Nc2ccc(Oc3ccccc3)cc2)cn1 (stereo unspecified),0.7,nt,-18.5,-0.7,90.1*,-0.2,-11.7
